As usually defined, the inhibition is how much of the control response was suppressed.

Unmarked numbers belong to inactive results. How the calls were made is not given here.

Sequence of Pantothenate synthetase (Mycobacterium tuberculosis (strain ATCC 25618 / H37Rv)) (P9WIL5 whole entry, looked up): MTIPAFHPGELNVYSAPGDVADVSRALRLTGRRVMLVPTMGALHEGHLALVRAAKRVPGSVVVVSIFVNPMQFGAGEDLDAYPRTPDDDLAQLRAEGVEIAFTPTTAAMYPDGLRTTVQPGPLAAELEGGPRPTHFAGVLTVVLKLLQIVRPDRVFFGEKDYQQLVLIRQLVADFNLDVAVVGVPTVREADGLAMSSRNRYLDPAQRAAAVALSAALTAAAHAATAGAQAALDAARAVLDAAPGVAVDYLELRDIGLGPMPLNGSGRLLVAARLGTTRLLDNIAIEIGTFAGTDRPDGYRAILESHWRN

This assay concerns the target Pantothenate synthetase (Mycobacterium tuberculosis (strain ATCC 25618 / H37Rv)) (UniProt P9WIL5). The experiment in a line: Coupled enzyme confirmation of inhibitors against recombinant Mtb PanC (AID 375).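 Further: 0% = full reaction with vehicle and 100% = no enzyme background.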 The settings on record: coupled enzyme assay; at 10 µM, stronger effect = higher value.
Regarding `Fc1ccccc1-c1nc(-c2ccccc2)no1`, the inhibition is 5%.

In the case of `CCN(CC)C(=O)C1CCCN(Cc2ccc(N(C)C)cc2)C1` (stereo not given), the inhibition was 1%. Turning to `COC(=O)c1sc2ccccc2c1NC(=O)c1cccs1`, the inhibition is 2%. For the compound `CCc1ccc(CNCc2cccnc2)cc1`, the inhibition is 0%. Consider `O=C(O)CCNc1nc(-c2ccccc2)nc2ccccc12`, for which the inhibition is 3%.

Consider `COc1ccc(N2C(=O)CC(N3CCN(S(=O)(=O)c4c(F)cccc4F)CC3)C2=O)cc1OC` (stereo not given), for which the inhibition was 1%.

As for `COc1ccc(Nc2ncnc3c2cnn3-c2ccccc2)cc1OC`, the inhibition is 1%. The result for `CCOc1ccc(C(=O)N(Cc2ccc(N(C)C)cc2)C2CCS(=O)(=O)C2)cc1` (stereo not given) reads 0%; that for `Cc1cc(N2C(=O)C(=O)/C(=C(/O)c3ccc(F)cc3)C2c2ccc(F)cc2)no1` (stereo not given), 0%; that for `O=C(NCc1cccnc1)c1cccc(C(F)(F)F)c1`, 1%. Turning to `CCC(=O)/C=C1\Sc2ccc(OC)cc2N1CCO`, the inhibition is 3%. Consider `COc1ccccc1-c1nc(SCc2ccccn2)n[nH]1`, for which the inhibition is 0%. Turning to `Cc1cc(Cl)cc2c1NC(=O)[C@]21[C@@H]2C(=O)N(Cc3ccccc3)C(=O)[C@@H]2[C@@H]2CCCN21`, the inhibition is 6%.

In the case of `Cc1cc(C)cc(-n2nnc(C(=O)NCc3ccc4c(c3)OCO4)c2N)c1`, the inhibition is 0%. For the compound `CC1CCN(C(=S)c2ccccc2O)CC1`, the inhibition is 0%.

In the case of `c1ccc(CC2CCN(Cc3nc(-c4ccccc4)no3)CC2)cc1`, the inhibition is 3%. For the compound `O=S(=O)(CCOc1ccccc1)c1nc2ccccc2[nH]1`, the inhibition is 0%.

Regarding `NC(N)=Nc1nc(CSCC/C(N)=N/S(N)(=O)=O)cs1`, the inhibition is 0%. In the case of `COc1ccc(N2CCN(CCCNS(=O)(=O)c3c(C)noc3/C=C/N(C)C)CC2)cc1`, the inhibition is 15%. With `CCC(C(=O)OCC(=O)Nc1c(C)n(C)n(-c2ccccc2)c1=O)c1ccccc1` (stereo not given), the inhibition was 2%.

As to `Cc1ccc(N2CCN(CCc3nc4cc(NS(C)(=O)=O)ccc4n3C)CC2)cc1`, the inhibition was 0%. As for `COc1ccccc1-c1nc2n(n1)C(c1cccs1)C(C(=O)Nc1cccnc1)=C(C)N2` (stereo not given), the figure is 0%; as for `CCN(C(=O)c1cn(C)c(=O)c2cc(OC)c(OC)cc12)c1ccccc1C`, 6%; as for `CCOCCn1c(CN2CCC(Cc3ccccc3)CC2)nc2c1c(=O)n(C)c(=O)n2C`, 0%. Turning to `Cc1cc(C(=O)N2CCCc3ccccc32)no1`, the inhibition was 3%. Regarding `COc1ccc(C2C=C(c3ccccc3)Nc3ncnn32)cc1` (stereo not given), the inhibition is 4%. As to `O=C1CC(c2ccc(F)c(Br)c2)C2=C(CCCC2=O)N1` (stereo not given), the inhibition was 5%.

As to `CCc1c(C)c2ccc(OCC(=O)OC)cc2oc1=O`, the inhibition was 0%. Turning to `CCOc1nc(-c2ccccc2O)nc2ccccc12`, the inhibition is 0%. With `Oc1cccc(Nc2nc(NCC3CCCO3)c3ccccc3n2)c1` (stereo not given), the inhibition was 1%.

`CCOc1ccc(NC(=O)Cn2nnc(-c3ccccc3F)n2)cc1`: the inhibition is 2%. As to `COc1ccc(C2CC(c3ccc(Cl)cc3Cl)n3nc(N)nc3N2)cc1` (stereo not given), the inhibition is 0%.

As to `CCCCOc1ccc(-c2nnn(CC(=O)NCc3ccco3)n2)cc1`, the inhibition was 0%.

As for `CCCn1cnc2c(c1=O)c1nc3ccccc3nc1n2Cc1ccccc1OC`, the inhibition was 0%.

`Cc1cc(C)n2nc(S(=O)(=O)N(C)Cc3ccccc3)nc2n1`: the inhibition was 0%. Regarding `C=CCOc1ccccc1/C=c1\sc2nc(=O)c(C)nn2c1=O`, the inhibition is 0%.

Take `N/C(=N/O)c1nc(N2CCCCC2)nc(N2CCCCC2)n1`: the inhibition was 0%. As for `Cc1cccnc1NC(=O)CCCN1C(=O)c2ccccc2C1=O`, the figure is 0%. Consider `CCOc1cc(/C=N/n2cnnc2)cc(Br)c1O`, for which the inhibition was 0%. Turning to `COc1ccc(NC(=O)CN(c2ccc(C(C)C)cc2)S(=O)(=O)c2c(C)noc2C)cc1OC`, the inhibition was 0%.
